In all, about 360,000 compounds went through this assay and about 25,000 (6.9%) were called active. About 9% were inconclusive and are not listed. The call rests on the fitted dose curve; in most records, active means well fitted inhibition curve with a large enough effect; inconclusive means small, poorly fitted or top-dose-only effect; inactive means flat fitted curve, though single readings scatter. The entries come from a sample that favours actives as a whole. A call without a number means that no potency is given here.
Molecular target: Luciferin 4-monooxygenase (Photinus pyralis) (UniProt P08659)
Experiment: qHTS profiling assay for firefly luciferase inhibitor/activator using purifed enzyme and Km concentrations of substrates (counterscreen for miR-21 project); further: nearly all actives have a fitted effect of over 55% in size
Conditions: purified FLuc, luminescence inhibition; series mostly up to 57.5 µM
Summary of the method: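 Biochemical qHTS of compounds, final roughly 60 µM downward over six points, against 10 nM purified firefly luciferase using Km concentrations of substrates (10 uM D-luciferin, 10 uM ATP) in Tris acetate pH 7.5 buffer; luminescence output.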
Potency means the concentration at half of the fitted maximal effect.

Chain of Luciferin 4-monooxygenase (Photinus pyralis) (P08659 whole entry, looked up): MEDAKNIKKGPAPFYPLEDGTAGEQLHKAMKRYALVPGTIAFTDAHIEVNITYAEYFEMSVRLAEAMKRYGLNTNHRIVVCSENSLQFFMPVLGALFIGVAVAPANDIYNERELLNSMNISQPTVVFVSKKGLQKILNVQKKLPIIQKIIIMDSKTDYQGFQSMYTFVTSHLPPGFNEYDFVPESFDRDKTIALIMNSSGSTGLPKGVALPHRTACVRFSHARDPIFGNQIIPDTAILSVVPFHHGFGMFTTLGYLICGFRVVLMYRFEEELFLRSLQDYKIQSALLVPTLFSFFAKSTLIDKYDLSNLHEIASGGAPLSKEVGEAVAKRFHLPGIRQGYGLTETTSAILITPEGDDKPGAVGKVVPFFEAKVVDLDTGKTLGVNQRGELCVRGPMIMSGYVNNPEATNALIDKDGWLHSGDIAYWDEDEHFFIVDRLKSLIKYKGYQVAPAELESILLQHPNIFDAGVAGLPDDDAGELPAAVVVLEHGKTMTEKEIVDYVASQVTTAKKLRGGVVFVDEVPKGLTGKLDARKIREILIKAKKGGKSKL

| SMILES | Potency |
| --- | --- |
| CCCCC(=O)Nc1nnc(S(=O)(=O)N(C)Cc2ccco2)s1 | inactive |
| COc1cccc(NC(=O)CN2C(=O)c3ccccc3Sc3ncccc32)c1 | inactive |
| CCOC(=O)CSc1nnc(NC(=O)c2cccc(S(=O)(=O)N3CCCC3)c2)s1 | 23.9 µM (active) |
| CCCc1nnc(NC(=O)c2cccs2)s1 | 16.9 µM (active) |
| Cc1cccc(-c2nc(Nc3ccc(O)cc3)c3ccccc3n2)c1 | 19 µM (active) |
| CCCc1ccc(OCC(O)CN2CCN(CCO)CC2)cc1 (stereo unspecified) | inactive |
| COc1cc(C)ccc1OCCSc1nc2ccc(NC(=O)c3ccc(C)cc3)cc2s1 | inactive |
| O=C1CSC(=S)N1c1ccc(O)cc1 | inactive |
| CCS(=O)(=O)N1CCc2cc(C(=O)NCc3ccc(OC)cc3)ccc21 | inactive |
| Cn1c(=O)c(C(=O)O)nn(-c2ccccc2)c1=O | inactive |
| Cc1ccc(OCCCC(=O)Nc2ccc(N3CCOCC3)cc2)cc1 | inactive |
| Cc1ccc2nc(C)c3c(c2c1)N(c1ccccc1)CC3 | inactive |
| Cn1c(=O)[nH]c(=O)c2c1[nH]c(=S)n2Cc1ccccc1 | inactive |
| CCOC(=O)N1CCc2c(sc3c2C(=O)NC(c2ccccc2F)N3)C1 (stereo unspecified) | inactive |
| COc1cccc(NC(=O)C2CCN(c3cc(C)nc4c(-c5ccc(Cl)cc5)c(C)nn34)CC2)c1 | inactive |
| COc1ccccc1OCCNC(=O)CCNC(=O)c1ccccc1Cl | inactive |
| COc1ccc(Br)cc1CNC(=O)c1cc(=O)[nH]c2ccc(S(=O)(=O)N3CCCC3)cc12 | inactive |
| CCC1CCCCN1C(=S)Nc1ccc(SC(F)F)cc1 (stereo unspecified) | 12 µM (active) |
| Cc1ccccc1C(=O)N(Cc1ccc(N(C)C)cc1)CC1CCCO1 (stereo unspecified) | inactive |
| COc1cc(Cl)c(C)cc1NC(=O)CN1CCCCCC1 | inactive |
| CCOC(=O)c1ccc(N2C(=O)c3[nH]nc(-c4ccccc4)c3C2c2ccc(C(C)C)cc2)cc1 (stereo unspecified) | inactive |
| CCn1c(SCC(=O)c2ccc(Cl)s2)nnc1-c1cccs1 | 16.9 µM (active) |

| SMILES | Potency |
| --- | --- |
| O=C(NCc1ccc2c(c1)OCO2)c1ccc(Cl)s1 | inactive |
| NC(=O)Cn1nc([N+](=O)[O-])nc1Oc1ccc(Br)cc1 | inactive |
| COc1ccccc1OCCCn1c(-c2ccc(Cl)cc2)nc2ccccc2c1=O | inactive |
| CCc1ccc(Oc2coc3cc(OC(=O)c4cc5ccccc5oc4=O)ccc3c2=O)cc1 | inactive |
| O=C(c1ccccc1)N1N=C(c2ccccc2O)CC1c1ccc(Br)cc1 (stereo unspecified) | inactive |
| Cc1cc(C)n(C(=O)c2ccc(S(=O)(=O)N3CCCC3)cc2)n1 | inactive |
| CCn1c(SCC(=O)N(C)C2CCS(=O)(=O)C2)nnc1-c1cccs1 (stereo unspecified) | inactive |
| CC(Oc1ccc(Br)cc1)C(=O)NC1CCCCCC1 (stereo unspecified) | inactive |
| O=C(CSc1ccccc1)Nc1ccc(C(=O)Nc2cccc(O)c2)cc1 | inactive |
| O=c1oc(-c2ccco2)nc2sc3c(c12)CCCCC3 | 0.675 µM (active) |
| N#Cc1nc(Cc2cccc3ccccc23)oc1NCc1ccc2c(c1)OCO2 | inactive |
| C/C(=N\NC(=O)c1ccc(NS(=O)(=O)c2cccs2)cc1)c1ccc2ccccc2c1 | 19 µM (active) |
| O=C(Nc1cc(C(F)(F)F)ccc1Cl)c1ccc2c(c1)CCN2S(=O)(=O)c1ccccc1 | inactive |
| COc1ccc(-c2cn3ccsc3n2)cc1 | 2.39 µM (active) |
| COc1ccc(NS(=O)(=O)c2cc3c(cc2C)N(C(C)=O)CCO3)cc1 | inactive |
| CC1(C)C(c2cccs2)=[N+]([O-])C2(CCCCC2=O)N1O (stereo unspecified) | inactive |
| O=C(NCC(=O)N1CCN(c2ccccc2O)CC1)c1ccc2ccccc2c1 | inactive |
| CCCCOc1ccc(C(=O)N2CC(=O)Nc3ccc(Br)cc3C2c2ccc(F)cc2)cc1 (stereo unspecified) | inactive |
| O=C(c1cnn(-c2ccc(Cl)cc2)c1)c1ccccc1O | 2.13 µM (active) |
| O=[N+]([O-])/C=C1\CCCCCN1 | inactive |
| CCc1cnc2c(c1SCC(=O)N1CCC(C)CC1)c(=O)n(C)c(=O)n2C | inactive |
| CCOc1cccc(-c2nn3c(-c4ccccn4)nnc3s2)c1 | inactive |

| SMILES | Potency |
| --- | --- |
| COc1cccc(NC(=O)CN(C)C(=O)CSC(=S)N2CCCC2)c1 | inactive |
| O=C(NCc1cccs1)C1CCN(S(=O)(=O)c2ccc(Cl)cc2)CC1 | inactive |
| CC(C)(Oc1ccc(Cl)cc1)C(=O)OCC(=O)NCCc1ccc(S(N)(=O)=O)cc1 | inactive |
| COc1ccc(C(=O)CSc2nnc(NC(=O)C3CC(=O)N(c4cccc(OC)c4)C3)s2)cc1 (stereo unspecified) | inactive |
| Cc1cccc(NC(=O)c2ccc([N+](=O)[O-])o2)c1 | inactive |
| Cc1nc(SCC(=O)N2CC(=O)Nc3ccccc32)c2c(C)c(C)sc2n1 | inactive |
| Fc1ccc2nc(Nc3nc4c(s3)CCCC4)sc2c1 | 3.01 µM (active) |
| Cc1ccccc1OCC(=O)Nc1nnc(S(=O)(=O)N2CCCC2)s1 | inactive |
| Cc1ccc(C)c(Cn2c(C)c(CNCc3ccc(F)cc3)c(C(=O)O)c2C)c1 | inactive |
| CCC(C(=O)OC)n1cnc2c(oc3ccccc32)c1=O (stereo unspecified) | inactive |
| COc1ccccc1OCC(=O)OCc1cc(-c2ccco2)on1 | inactive |
| CCOC(=O)C1CCN(c2nc3c(S(=O)(=O)c4ccc(CC)cc4)nnn3c3ccc(Cl)cc23)CC1 | inactive |
| CCOc1ccc(/C=N\NC(=O)c2c(C)nc3cc(C)ccn23)cc1 | inactive |
| COc1cc(OC)cc(C(=O)Nc2ccc(S(=O)(=O)Nc3cc(C)on3)cc2)c1 | inactive |
| COc1ccccc1-c1nn(Cc2ccccc2)cc1C(=O)N1CCN(c2ncccn2)CC1 | inactive |
| COC(=O)c1c(NC(=O)C(C)Oc2ccc(Cl)c(C)c2)sc(C)c1C (stereo unspecified) | inactive |
| CCOC(=O)[C@H]1[C@H]2COc3cc(OC)ccc3[C@@H]2N2C(=O)N(c3ccc(Br)cc3)C(=O)[C@@]12C | inactive |
| Oc1cccc2ccc(/C=C/c3ccc(Br)s3)nc12 | 6.75 µM (active) |
| O=C(Nc1cccc(NC(=O)c2ccco2)c1)c1cnccn1 | inactive |
| Cn1c(=O)c2c(SCC(=O)N3CCc4ccccc43)nc(-c3ccc(Cl)cc3)nc2n(C)c1=O | inactive |
| Cc1ccc(S(=O)(=O)n2nc(C)c(S(=O)(=O)N3CCCCCC3)c2C)cc1 | inactive |
| CCOc1cc(CN2CCN(C(=O)CC(C)C)CC2)ccc1OC | inactive |

| SMILES | Potency |
| --- | --- |
| COc1ccc(NC(=O)c2ccc(OC)cc2)cc1 | 4.78 µM (active) |
| COc1ccc(OCCNC(=O)c2cc(C3CC3)nc3c2cnn3C(C)C)cc1 | inactive |
| O=C(CSc1nnc2ccccn12)c1ccccc1 | 23.9 µM (active) |
| Cc1c(C)n(Cc2ccc(Cl)cc2)c2ccc(C(=O)NCCc3ccc(S(N)(=O)=O)cc3)cc12 | inactive |
| C/C(=N\Nc1cccc(C(=O)O)c1)c1ccc2c(c1)Nc1ccccc1S2 | 7.57 µM (active) |
| COc1ccc(CNC(=O)CCc2c(C)nn(-c3ccc(N4CCCC4)nn3)c2C)cc1 | inactive |
| Cc1ccc(S(=O)(=O)N(C)C)cc1NC(=O)C1Cc2ccccc2CN1C(=O)c1ccco1 (stereo unspecified) | inactive |
| Cc1cc(N=Nc2ccc3ccccc3c2)ccc1O | 1.35 µM (active) |
| CC1CCCCC12NC(=O)N(CC(=O)OCC(=O)NCc1ccc(F)cc1)C2=O (stereo unspecified) | inactive |
| COc1cc(OC)c(N2CC(C(=O)Nc3cc(Cl)ccc3N3CCOCC3)CC2=O)cc1Cl (stereo unspecified) | inactive |
| COC(=O)c1c(NC(=O)c2cc(=O)c3c(C)cc(C)cc3o2)sc2c1CCCC2 | inactive |
| CC1(C)NC(=O)N(CC(=O)N2CCN(S(=O)(=O)c3ccccc3F)CC2)C1=O | inactive |
| CCCS(=O)(=O)N1CCC(n2c(C(F)(F)F)nc3cccnc32)CC1 | inactive |
| O=C(NCCCN1CCOCC1)c1cc2c(s1)CCC2 | inactive |
| Cc1ccc(-n2c(C)nnc2SCC(=O)NC2CC2)cc1 | inactive |
| COC(=O)[C@@H](NC(=O)Nc1cc(Cl)ccc1C)C(C)C | inactive |
| CCOC(=O)C1CCN(C(=O)CSc2c3c(nc4ccc(Cl)cc24)CCCC3)CC1 | inactive |
| COc1cc(OC)cc(C(=O)NCCSCc2ccco2)c1 | inactive |
| O=C(Cc1c[nH]c2ccccc12)N/N=C/c1cccc(F)c1 | inactive |
| CC(=O)C1(C)N(O)C(C)(C)C(c2cccs2)=[N+]1[O-] (stereo unspecified) | 0.301 µM (active) |
| CC(Sc1nncn1C)C(=O)Nc1ccccc1-c1ccccc1 (stereo unspecified) | inactive |
| CCC(C)NC(=O)c1c(N)n(/N=C/c2cccs2)c2nc3ccccc3nc12 (stereo unspecified) | 3.01 µM (active) |

| SMILES | Potency |
| --- | --- |
| COC(=O)[C@@H]1C[C@H]2CC[C@H](O)C[C@H]2N1Cc1ccc(N2CCN(C)CC2)cc1 | inactive |
| C=CCN1CCN(C(=O)CCCc2ccccc2)CC1 | 2.13 µM (active) |
| CCCN(CC(=O)Nc1ccccc1C)C(=O)c1ccc2[nH]c3c(c2c1)CC(C)CC3 (stereo unspecified) | inactive |
| CCCSc1nc2[nH]ncc2c(=O)[nH]1 | inactive |
| Cc1cc(NC(=O)CSc2nc3ccccc3n2CC(C)C)no1 | inactive |
| CS(=O)(=O)n1nc(-c2ccco2)nc1N | inactive |
| CCC(=O)Nc1c(C(=O)N2CCN(c3ccc(F)cc3)CC2)oc2ccccc12 | inactive |
| Cc1cccc(Cn2c(=O)n(CCC(=O)NCCc3ccc(Cl)cc3)c(=O)c3sccc32)c1 | inactive |
| CC(=O)Nc1ccc(NC(=O)COc2ccc(-c3ccccc3)cc2)cc1 | inactive |
| Cc1ccccc1CNC(=O)Cn1c(C)c2cnn(-c3ccccc3)c(=O)c2c1C | inactive |
| O=C(COC(=O)CNC(=O)C1CCCCC1)Nc1cccc(F)c1 | inactive |
| Cc1c(NC(=O)Nc2ccccc2Cl)sc(=S)n1C | inactive |
| CCOc1ccc(NC(=O)CN(C)C(=O)CCSc2ccc(F)cc2)cc1OCC | inactive |
| COCCN(C(=O)c1ccco1)c1nnc(-c2ccc(OC)cc2)s1 | 21.3 µM (active) |
| Cc1cc(NC(=O)CSc2ncc(C(=O)Nc3ccc(Cl)cc3)c(=O)n2C)no1 | inactive |
| O=C(Nc1ccc(F)cc1)c1cc2c(s1)CCCC2 | 1.9 µM (active) |
| CCN(CC)c1ccc(/C=N/Nc2nc(C)cc(=O)[nH]2)cc1 | 19 µM (active) |
| COc1ccc(N2CCN(S(=O)(=O)c3ccc(-c4coc(C)n4)cc3)CC2)cc1 | inactive |

Source: PubChem BioAssay AID588342 (National Center for Advancing Translational Sciences (NCATS), 2011)
